# Like-named read-outs stand apart in the source and are kept apart here.
# What was measured:
# Set-up in all cases: species or system human, MV4-11 + K-562 + COLO205 + SK-N-BE2 + OVCAR-8
# CDC42BPG = settings: read-out: apparent Kd, compound concentrations: 100 nM and 1000 nM (sheet 'Samples'), n = 1
# CDK9 = settings: read-out: apparent Kd, compound concentrations: 100 nM and 1000 nM (sheet 'Samples'), n = 1
# FRK = settings: read-out: apparent Kd; compound concentrations: 100 nM and 1000 nM (sheet 'Samples'), CATDS: 1.6945625051929199E-2; n = 1
# FYN = settings: read-out: apparent Kd; compound concentrations: 100 nM and 1000 nM (sheet 'Samples'), CATDS: 1.7018948843541101E-2; n = 1
# LYN = settings: read-out: apparent Kd; compound concentrations: 100 nM and 1000 nM (sheet 'Samples'), CATDS: 1.4378257714361201E-2; n = 1
# MTOR = settings: read-out: apparent Kd; compound concentrations: 100 nM and 1000 nM (sheet 'Samples'), CATDS: 2.4342706030032701E-2; n = 1
# PIK3CG = settings: read-out: apparent Kd, compound concentrations: 100 nM and 1000 nM (sheet 'Samples'), n = 1
# PDGFRB = settings: read-out: apparent Kd, n = 1
# TGFBR2 = settings: read-out: apparent Kd, n = 1
# CSK = settings: read-out: apparent Kd; compound concentrations:100 nM and 1000 nM (sheet 'Samples'); n = 1
# ULK1 = settings: read-out: apparent Kd, n = 1
# CDK2 = settings: read-out: apparent Kd, compound concentrations: 100 nM and 1000 nM (sheet 'Samples'), n = 1
# ROCK1 = settings: read-out: apparent Kd, compound concentrations: 100 nM and 1000 nM (sheet 'Samples'), n = 1
# PKN2 = settings: read-out: apparent Kd, compound concentrations: 100 nM and 1000 nM (sheet 'Samples'), n = 1
# PRKG1 = settings: read-out: apparent Kd, compound concentrations: 100 nM and 1000 nM (sheet 'Samples'), n = 1
# AXL = settings: read-out: apparent Kd; compound concentrations: 100 nM and 1000 nM (sheet 'Samples'), CATDS: 1.01827981772752E-2; n = 1
# CDC42BPA = settings: read-out: apparent Kd; compound concentrations: 100 nM and 1000 nM (sheet 'Samples'), CATDS: 0.12802177694120001; n = 1
# CIT = settings: read-out: apparent Kd; compound concentrations: 100 nM and 1000 nM (sheet 'Samples'), CATDS: 4.2305109651231403E-2; n = 1
# [1] = compound concentrations:100 nM and 1000 nM (sheet 'Samples')
structure (smiles),measurement,setting,value
CCn1c(-c2cccnc2O)nc2cnccc21 [SB-736715],potency estimated from few doses,CDC42BPG; CATDS: 1.9794934428915799E-2,767 nM
same,potency estimated from few doses,CDK9; CATDS: 1.2439318728053501E-2,1990 nM
same,potency estimated from few doses,FRK,1010 nM
same,potency estimated from few doses,FYN,1010 nM
same,potency estimated from few doses,LYN,1420 nM
same,potency estimated from few doses,MTOR,547 nM
same,potency estimated from few doses,PIK3CG; CATDS: 9.1944344631326697E-2,91.6 nM
CN(C)CCNC(=O)Nc1ccc(N(C)c2ccnc(Nc3ccc(CS(C)(=O)=O)cc3)n2)cc1.Cl [GW830900A],potency estimated from few doses,PDGFRB; [1],1330 nM
same,potency estimated from few doses,TGFBR2; [1],1550 nM
NC(=O)c1cc(-c2ccccc2)cc2c(C3CCNCC3)c[nH]c12 [GSK301362A],potency estimated from few doses,PDGFRB; [1],1630 nM
CC(=O)N[C@@H](Cc1ccc(OP(=O)(O)O)cc1)C(=O)N[C@H]1CCC(=O)N2CCC[C@@H](C(=O)NCc3ccc(Cl)cc3)N2C1=O [RO0325308-000],potency estimated from few doses,CSK,1550 nM
same,potency estimated from few doses,ULK1; [1],1610 nM
O=C1N=C(NCc2cccs2)O/C1=C\c1ccc2ncccc2c1 [RO4624208-000],potency estimated from few doses,PIK3CG; CATDS: 5.5474832594148302E-2,936 nM
O=C(O)C(F)(F)F.O=c1[nH]ccc2nc(N[C@@H]3CCNC3)nc(Nc3ccc4c(c3)S(=O)(=O)CC4)c12 [GSK2181306A],potency estimated from few doses,CDK2; CATDS: 1.3422730745161799E-2,398 nM
same,potency estimated from few doses,"PDGFRB; compound concentrations: 100 nM and 1000 nM (sheet 'Samples'), CATDS: 8.63750114385467E-3",1400 nM
same,potency estimated from few doses,PIK3CG; CATDS: 1.1005849922452E-2,648 nM
same,potency estimated from few doses,ROCK1; CATDS: 8.6334191105918393E-3,1410 nM
same,potency estimated from few doses,"ULK1; compound concentrations: 100 nM and 1000 nM (sheet 'Samples'), CATDS: 1.11724420901094E-2",623 nM
c1ccc(-c2n[nH]cc2Nc2ccnc3ccccc23)nc1 [GW694077X],potency estimated from few doses,PKN2; CATDS: 2.23851306081322E-2,2310 nM
same,potency estimated from few doses,ROCK1; CATDS: 2.4219369604879502E-2,1650 nM
same,potency estimated from few doses,"TGFBR2; compound concentrations: 100 nM and 1000 nM (sheet 'Samples'), CATDS: 2.8342721884761699E-2",940 nM
Cl.Cl.NC(CNC(=O)c1cc(Br)c(-c2ccnc3[nH]ccc23)s1)c1ccccc1.NC(CNC(=O)c1cc(Br)c(-c2ccnc3[nH]ccc23)s1)c1ccccc1 (stereo not shown) [GSK1322949A],potency estimated from few doses,CDC42BPG; CATDS: 3.2590652290340097E-2,1010 nM
same,potency estimated from few doses,PRKG1; CATDS: 7.4482262143184694E-2,247 nM
same,potency estimated from few doses,ROCK1; CATDS: 9.3197598269089799E-2,181 nM
COc1cc[nH]c1/C=C1\C(=O)Nc2ccc(F)c(C#CC3(O)CCNCC3)c21.Cl [RO0282986-001],potency estimated from few doses,AXL,1230 nM
same,potency estimated from few doses,CDK2; CATDS: 1.26412371427807E-2,615 nM
same,potency estimated from few doses,CDK9; CATDS: 1.1942255869273499E-2,724 nM
same,potency estimated from few doses,"PDGFRB; compound concentrations: 100 nM and 1000 nM (sheet 'Samples'), CATDS: 1.1337273569473399E-2",850 nM
NCC(NC(=O)c1cc(-c2cn[nH]c2)c(-c2ccnc3[nH]ccc23)s1)c1ccccc1.NCC(NC(=O)c1cc(-c2cn[nH]c2)c(-c2ccnc3[nH]ccc23)s1)c1ccccc1.O=C(O)C(F)(F)F.O=C(O)C(F)(F)F (stereo not shown) [GSK1325775A],potency estimated from few doses,CDC42BPA,75.6 nM
same,potency estimated from few doses,CDC42BPG; CATDS: 3.6567109546732701E-2,1070 nM
same,potency estimated from few doses,CIT,719 nM
same,potency estimated from few doses,PKN2; CATDS: 3.8123557619569197E-2,949 nM
same,potency estimated from few doses,PRKG1; CATDS: 5.9396104813121603E-2,330 nM
same,potency estimated from few doses,ROCK1; CATDS: 0.15957099257621499,52.4 nM
